According to PubChem BioAssay (NCI):
The panel holds about 83,000 compounds, 20% with a hit somewhere; the sample as a whole holds those more often.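 Results are percent growth after 48 hours of single-concentration exposure. 100 means growth as in untreated cells, lower positive values show inhibition; negative values down to -100 show cell death.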 A number with no mark means an inactive call. Active and inactive are the calls of the source. How the source made its calls: active means growth percent below 10; inactive means the rest.

Tests used:
Experiment in all cases: NCI-60 one-dose screen, 48 h (100 = growth as untreated, 0 = no growth, -100 = all killed)
Conditions in all cases: 10 µM unless noted
HCT-15 colon = tested on: HCT-15 colon
HT29 colon = tested on: HT29 colon
SNB-75 CNS = tested on: SNB-75 CNS
SNB-19 CNS = tested on: SNB-19 CNS
U251 CNS = tested on: U251 CNS
PC-3 prostate = tested on: PC-3 prostate
SK-MEL-5 melanoma = tested on: SK-MEL-5 melanoma
UACC-62 melanoma = tested on: UACC-62 melanoma
LOX IMVI melanoma = tested on: LOX IMVI melanoma
SK-MEL-28 melanoma = tested on: SK-MEL-28 melanoma

| Structure (SMILES) | growth (HCT-15 colon) | growth (HT29 colon) | growth (SNB-75 CNS) | growth (SNB-19 CNS) | growth (U251 CNS) | growth (PC-3 prostate) | growth (SK-MEL-5 melanoma) | growth (UACC-62 melanoma) | growth (LOX IMVI melanoma) | growth (SK-MEL-28 melanoma) |
| --- | --- | --- | --- | --- | --- | --- | --- | --- | --- | --- |
| CN(C)CCNc1ccc2ncc(C#Cc3cncc(C(=O)Nc4ccc(CN5CCN(C)CC5)c(C(F)(F)F)c4)c3)n2n1 | 34.7% | -13% (active) | -93.4% (active) | 1.59% (active) | 23.8% | 2.27% (active) | 74.6% | 60.2% | -88.6% (active) | 75% |
| CCOP(=O)(OCC)OC[C@]12CCC(C)(C)C[C@H]1C1=CC[C@@H]3[C@@]4(C)CC[C@H](OP(=O)(OCC)OCC)C(C)(C)[C@@H]4CC[C@@]3(C)[C@]1(C)CC2 | 34.6% | 41.4% | 58.9% | 71.2% | 49.1% | 19.3% | 31.3% | 53.9% | 37.2% | 78.9% |
| C#C[C@]1(O)CC[C@H]2[C@@H]3CC=C4c5sc(NCc6ccccc6)nc5CC[C@]4(C)[C@H]3CC[C@@]21C | 8.8% (active) | -7.33% (active) | 23.5% | 66.2% | 23.4% | 15.3% | 58.2% | 9.41% (active) | -5.72% (active) | 12.7% |
| O=C(NCCNc1cc(-c2cn(-c3ccccc3)nc2-c2cccc(O)c2)ccn1)Nc1cc(C(F)(F)F)cc(C(F)(F)F)c1 | 100% | 95.7% | 75.4% | 97% | 86.8% | 80.7% | 96.8% | 94.1% | 88% | 96.9% |
| O=C(/C=C/c1cccc(F)c1)c1cccc(OCCCCOc2cccc(C(=O)/C=C/c3cccc(F)c3)c2)c1 | 97.6% | 106% | 102% | 94% | 105% | 97.6% | 98.6% | 94.8% | 95.2% | 105% |
| CCC1=Cc2c(OC)cccc2OC12C=Cc1c(OC)cccc1O2 (stereo not given) | 13.4% | 4.59% (active) | 18.6% | 24.8% | 24.7% | 36.1% | 25.7% | 26.2% | 28.4% | 52% |
| CC(=O)N(O)CCCCCNC(=O)CCC(=O)N(O)CCCCCNC(=O)CCC(=O)N(O)CCCCCN(CCCCCCCCCC[P+](c1ccccc1)(c1ccccc1)c1ccccc1)CCCCCCCCCC[P+](c1ccccc1)(c1ccccc1)c1ccccc1 | 51.1% | 5.49% (active) | -11% (active) | 17.2% | 6.66% (active) | 19.6% | -45.9% (active) | -10.6% (active) | -15% (active) | 13.4% |
| CCc1cc2c(cc1Cl)nc1c(=O)[nH]c(=O)nc-1n2CCOCC(C)(C)C | 58.3% | 58.5% | 97% | 91% | 83.4% | 68% | 39.6% | 76.1% | 71.9% | 97.2% |
| Nn1c(=O)n(-c2cccc(C(F)(F)F)c2)c(=O)c2cc(-c3ccc(F)cc3F)ccc21 | 10.6% | 60.8% | -16.5% (active) | 9.55% (active) | 5.07% (active) | -3.92% (active) | -51.6% (active) | 1.73% (active) | 0.654% (active) | 28% |
| Cc1ccc(C)c(NC2=C(Cl)C(=O)c3nc(C)ccc3C2=O)c1 | -60.9% (active) | 86.4% | 63.2% | 17.1% | 1.85% (active) | 9.58% (active) | -96.8% (active) | -35.2% (active) | -69.5% (active) | -11.6% (active) |
| CS(=O)(=O)c1ccc(/C(=N/N=C(N)N)c2ccc(F)cc2)cc1 | 74.9% | 91.5% | 94.6% | 63% | 67.2% | 73.9% | 82.8% | 74.6% | 54.4% | 95.5% |
| CCCNNC(=O)c1ccc(-c2ccc(NC(=O)CCCCCCC(=O)N[C@H](C(=O)N3C[C@H](O)C[C@H]3C(=O)N[C@@H](C)c3ccc(-c4scnc4C)cc3)C(C)(C)C)cc2)cc1 | 97.5% | 5.44% (active) | 55.1% | 28.6% | 17.1% | 37.2% | -0.921% (active) | -5.46% (active) | -41.8% (active) | 23.9% |
| COC(=O)CCCNCCCn1ccc2cc(NCc3cccc(-c4ccccc4)c3C)ccc21 | 55.5% | 90.7% | 68.9% | 82.4% | 64.8% | 58.4% | 92.8% | 83.4% | 4.91% (active) | 75.9% |
| COc1ccc2[nH]cc(-c3nc(N)nnc3-c3cn(C)c4ccc(Br)cc34)c2c1 | 22% | 2.43% (active) | -4.14% (active) | 30.5% | 20.2% | 24.5% | 15% | 15.9% | 35.4% | 51.3% |
| C#CCOc1ccc(/C=N/Nc2nc(-c3ccc(OC)cc3)cs2)cc1 | 80.1% | 105% | 86.2% | 87.8% | 96.4% | 73.1% |  | 67.1% | 89.7% | 102% |
| O=S(=O)(NCCCNc1nccc(-c2[nH]c(-c3ccccc3)nc2-c2ccc(F)c(O)c2)n1)c1ccccc1 | 101% | 98.1% | 79.5% | 110% | 114% | 88.2% |  | 19.6% | 83.7% | 33.8% |
| CCCCCCCCCCCC(=O)NC(C)(C)C(=O)N1CCCC1C(=O)NC(C)(C)C(=O)NC(C)(C)C(=O)N1CCCC1C(=O)NC(C)(C)C(=O)NC(C)(C)C(=O)N1CCCC1C(=O)NC(C)C(=O)NCCC(=O)NC(C)C(=O)NC(C)(C)C(=O)NC(C)(C)C(=O)NC(C)(C)C(=O)NCCC(=O)NC(C)(C)C(=O)NC(C)(C)C(=O)NC(C)(C)C(=O)NC(C)C(=O)NCCC(=O)O (stereo not given) | -96.5% (active) | -86.6% (active) | -89.7% (active) | -97.4% (active) | -94.7% (active) | -93% (active) |  | -90.9% (active) | -92.4% (active) | -93.8% (active) |
| N#Cc1cccc(-c2cc(-c3ccc4c(c3)OCCO4)[nH]n2)c1 | 23.2% | 11.2% | 10.6% | 36.6% | 30.2% | 39.7% |  | 41.7% | 46% | 55.9% |
| Cc1[nH]c(C(=O)Nc2ccc(C(N)=O)cc2N2CCOC(C)C2)c(Cl)c1Cl (stereo not given) | 93.7% | 118% | 62.3% | 92.7% | 98.6% | 96.7% |  | 91.1% | 94% | 108% |
| Cc1ccc(NC2=C(Cl)C(=O)c3nc(C)ccc3C2=O)c(C)c1 | -57.7% (active) | 80.5% | 87.9% | 30.5% | 22.6% | 22.6% |  | 18.5% | -29.2% (active) | 30.9% |
| CN(C)CCCOc1ccc(C(=C(c2ccccc2)C2CCCC2)c2ccc(OCCCN(C)C)cc2)cc1 | -89.2% (active) | -86.3% (active) | -66.1% (active) | -80.4% (active) | -74.4% (active) | -65.5% (active) |  | -91.6% (active) | -84.3% (active) | -96.4% (active) |
| N#Cc1nc(-c2ccc(Cl)cc2)oc1N1CCC(S(=O)(=O)N2CCOCC2)CC1 | 105% | 98% | 94.2% | 92.2% | 102% | 95.4% |  | 94.1% | 81.7% | 101% |
| NC(=S)n1c(=O)n(-c2cccc(C(F)(F)F)c2)c(=O)c2cc(-c3ccc(F)cc3F)ccc21 | 9.27% (active) | 37.4% | -24.9% (active) | 15.6% | 9.68% (active) | 0.986% (active) |  | -3.3% (active) | -46.5% (active) | 23% |
| N#Cc1c(-c2cccs2)cc(-c2cnccn2)nc1SCC(=O)N/N=C/c1ccc(Cl)cc1 | 98.5% | 104% | 95.8% | 105% | 100% | 93.9% | 101% | 91.3% | 92% | 110% |
| COc1ccc(C2CC(c3cccc(OCCCCOc4cccc(C5=NOC(c6ccc(OC)cc6)C5)c4)c3)=NO2)cc1 (stereo not given) | 77.3% | 69.8% | 101% | 92% | 77.3% | 99.8% |  | 68.8% | 17.9% | 102% |
| C#CCN(C)CCCOc1ccc(NC(=O)CCCCCCC(=O)NO)cc1Cl | 64.9% | 10.5% | 26.3% | 30.3% | 8.98% (active) | 26.5% | -4.82% (active) | -28.9% (active) | -61.4% (active) | 27.1% |
